# Experimental data from ChEMBL document CHEMBL3988442, “University of Dundee, Small-Polar-MMV Screening Library” (2021).
# In all, about 69,000 compounds went through this assay and about 950 (1.4%) showed an effect of 50% or more. Many of the other results were omitted from the sample, so strong results are more common in it than they were.
# System: Mycobacterium tuberculosis
# Assay: Cornell M. t heat shock assay; also: in the data most compounds retested in dose-response had high values
# Type: functional, organism-based
# Parameters: dose or concentration left out as unconfirmed
row,Structure (SMILES),Percent Effect [%]
1,Cc1ccc2c(c1)OCCCC2NCc1nnc2n1CCCCC2 (configuration not stated),-7.759
2,Cc1cc(CN(C)CCC(O)c2ccccc2)no1 (configuration not stated),50.59
3,O=C(O)C(F)(F)F.c1ccc(N2CCOC3(CCCN(c4ncccn4)C3)C2)nc1 (configuration not stated),36.25
4,CCOc1ccccc1C1CCCN1.Cl (configuration not stated),3.065
5,Cn1ccc(NC(=O)CN2C[C@H]3CC[C@@H]2CN(Cc2ccccn2)C3)n1,-21.74
6,Cc1nc(C)c(C(C)NCc2cnc(N3CCOCC3)nc2)s1.Cl (configuration not stated),-16.16
7,COCCN(CC1CC1)c1nc(CCN)nc2sc(C)c(C)c12,9.263
8,O=C(NCC1CC1)[C@H]1C[C@@H]2CCN(Cc3ccc4c(c3)OCO4)C[C@@H]2O1.O=C(O)C(F)(F)F,-28.42
9,CC(=O)N1CCC2(CC1)CN(C(=O)[C@@H]1CSCN1)c1ccc(Cl)cc12.O=C(O)C(F)(F)F,52.14
10,COc1c(CNC(c2ccccc2F)c2nccn2C)c(C)nn1C (configuration not stated),-25.27
11,Cc1cnc(NS(=O)(=O)c2cccc(C#N)c2)s1,-32.7
12,CC(Cn1cccn1)NC(=O)Nc1ccc(F)cc1 (configuration not stated),97.32
13,CN(C)CCN1C(=O)CCC12CCN(Cc1cccs1)CC2.O=C(O)C(F)(F)F.O=C(O)C(F)(F)F,-4.329
14,COCCn1cncc1CN1CCC(C(C)=O)(c2ccccc2)CC1,-3.844
15,Cc1cc(=O)[nH]c(-n2nc(-c3cccs3)cc2N)n1,94.15
16,CC1CCCCN1c1nc2c(c(=O)[nH]1)CCN(Cc1ccccn1)C2 (configuration not stated),-29.02
17,Cc1c(CN2CC[C@@H](N3CCC(O)CC3)[C@H](O)C2)[nH]c2ccc(Cl)cc12,15.96
18,CN1CC(=O)N(c2ccccc2)CC12CCN(CC1CCOCC1)C2.O=C(O)C(F)(F)F.O=C(O)C(F)(F)F (configuration not stated),3.802
19,COc1ccc(CNCC2CCN(c3ccccc3OC)C2)cc1O (configuration not stated),2.532

row,Structure (SMILES),Percent Effect [%]
1,Cc1noc(C2CCN(C(=O)CCNc3ncccn3)CC2)n1,13.08
2,CCNC(=O)Cc1ccc(NC(=O)NC(CC)c2ccncc2)cc1 (configuration not stated),-2.186
3,CN1CCN(Cc2cn3c(n2)CN(Cc2cccc(F)c2)CC3)CC1.O=C(O)C(F)(F)F.O=C(O)C(F)(F)F.O=C(O)C(F)(F)F,-2.625
4,c1cnn(CCNCCCOc2ccc3c(c2)OCO3)c1,0.6427
5,C[C@@H]1CN(C2CCN(Cc3nn(C)c4cccc(Cl)c34)CC2)C[C@H](C)O1,-2.477
6,O=C(CS(=O)(=O)c1ccccn1)NC1CCCc2ccccc21 (configuration not stated),34.88
7,Cl.O=C(C1CCCCC1)N1C[C@H]2CNC[C@H]2C1,-3.289
8,O=C(Nc1cccnc1)[C@H]1CO[C@H]2CCNC[C@H]2C1.O=C(O)C(F)(F)F.O=C(O)C(F)(F)F,-15.71
9,Cc1cc(C2CCC2)nc(N2CCC3(CCNC(=O)CC3)CC2)n1,9.358
10,CC(=O)CN1CC2(CCNCC2)COc2ccccc2S1(=O)=O.O=C(O)C(F)(F)F,-27.15
11,c1coc(-c2nc(CNCCn3cccn3)cs2)c1,-1.03
12,COCc1nc2cc(NCc3ccc(C)o3)ccc2o1,60.09
13,CCc1nc(N)nc(N2CCCC3(CN(C)C(=O)O3)C2)c1C (configuration not stated),-1.052
14,Cn1cc(-c2ncnc3c2CCN(CC2CCOC2)CC3)cn1.O=C(O)C(F)(F)F (configuration not stated),17.32
15,CNc1cncc(C2CCCN2Cc2cccc(C)n2)n1 (configuration not stated),0.9246
16,Cc1cccc(CNC(=O)CC2CCN(Cc3ccccn3)CC2)n1,-18.17
17,O=C(CN1CCN(c2ccc3nncn3n2)CC1)NC1CCCCC1,57.46
18,Oc1cc(C2CCCCN2Cc2cccs2)nc(-c2ccncc2)n1 (configuration not stated),-5.43
19,O=C(O)C(F)(F)F.O=S(=O)(C1CC1)N1C[C@@H]2COC[C@]2(COc2ccccn2)C1,-12.78

row,Structure (SMILES),Percent Effect [%]
1,Cn1cc(C2CC(=O)NC23CCN(Cc2ccncc2)CC3)cn1.O=C(O)C(F)(F)F.O=C(O)C(F)(F)F (configuration not stated),-12.84
2,COCCC(=O)N1CC[C@@H](N2CCOCC2)[C@@H]1Cc1ccccc1.O=C(O)C(F)(F)F,-10.34
3,CCN(Cc1ccncc1)C(=O)CCn1c(C)cc2ccccc21,10.06
4,C[C@H]1CN(Cc2cccc(F)c2)C[C@@]12CCN(CC(=O)N(C)C)C2=O.O=C(O)C(F)(F)F,-2.321
5,CN[C@@H]1CCC[C@@H](Oc2ccccc2Oc2ccc(C)cc2)[C@@H]1O,50.23
6,COC[C@@]12CCC[C@@H]1CN(C(=O)Cc1ccccn1)C2.O=C(O)C(F)(F)F,12.87
7,NC[C@H]1CC[C@H](C(NC(=O)C2CC2)c2ccccn2)CC1 (some centres not stated),-11.64
8,COCC(=O)N1CCC2(CC1)CNc1ccc(F)cc12.O=C(O)C(F)(F)F,-6.982
9,c1ccc(-c2cc(CN3C[C@@H]4CC[C@H](C3)N(CC3CC3)C4)on2)cc1,99.84
10,COc1cc(COCC2CCN(Cc3cccnc3)CC2)cc(OC)c1.O=C(O)C(=O)O,-22.42
11,O=C(O)C(F)(F)F.O=C1N(Cc2cccnc2)CCC12CCCN(c1ncc(F)cn1)C2 (configuration not stated),4.445
12,CCN1CCc2cc(-c3cncn3CC(=O)NC(C)(C)C)ccc21.Cl,19.95
13,CN1CCN(C(=O)CCc2cccnc2)c2ccc(F)cc21,15.62
14,O=C(O)C(F)(F)F.O=C(O)C(F)(F)F.c1cc(CN2CCO[C@H]3[C@H](OCC4CCCC4)CC[C@@H]32)ccn1,3.983
15,CC(C)c1cnc(CN(C)C2CCN(CCc3ccccn3)C2)o1 (configuration not stated),-13.05
16,O=C(NCc1ccccn1)c1cnc(C2CCCN2)cn1 (configuration not stated),52.39
17,Cc1c[nH]c(C(=O)N2C[C@H]3CC[C@@H]2CN(Cc2cscn2)C3)n1,2.551
18,CCN(CC)Cc1cn2c(n1)CN(C(=O)c1cc(C)on1)CC2.O=C(O)C(F)(F)F,-2.302
19,COc1ccccc1CN1CCc2c(nc(-c3ccccn3)[nH]c2=O)C1,93.29
